Where “and” joins values, the source holds several entries; their conditions need not be identical. Equal entries are not always repeated. Inconclusive results are not listed. Where a call stands in place of a potency, no number is given. Where a structure was tested more than once in an assay, its records may differ in their call. Calls of active or inactive are those of the source. Unless noted, calls follow the shape of the dose curve; as a rule, active = well fitted curve in the direction sought with a large enough effect in the repeat runs; inconclusive = weak or mixed curves; inactive = no such curve, though single readings can be large; an effect the other way counts as inactive or inconclusive.
Columns and labels:
[1] = A CellTox Green Cytotoxicity Assay to monitor cytotoxicity in HEK293 cells - 32 hour (AID 1224881); also: nearly all actives have a fitted effect of over 40% in size
Outline: (§1)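 Homogeneous no-lysis format: HEK293 cell suspension mixed with CellTox Green reagent, seeded, incubated 5 h at 37 C/5% CO2, then dosed by pintool with compound in DMSO.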

[2] = A CellTox Green Cytotoxicity Assay to monitor cytotoxicity in HepG2 cells - 0 hour (AID 1224882); also: nearly all actives have a fitted effect of over 35% in size
Outline: (§2)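 Fluorescent DNA-binding dye, 600 HepG2 cells/well, 5 h preincubation then compound in DMSO; same plates read at 0–40 h, 37 C.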

[3] = A CellTox Green Cytotoxicity Assay to monitor cytotoxicity in HepG2 cells - 32 hour (AID 1224883); also: nearly all actives have a fitted effect of over 50% in size
Outline: as §2

[4] = A CellTox Green Cytotoxicity Assay to monitor cytotoxicity in HEK293 cells - 8 hour (AID 1224884); also: nearly all actives have a fitted effect of over 35% in size
Outline: as §1

[5] = qHTS RealTime-Glo MT Cell Viability Assay in HepG2 cells - 16 hour (AID 1224885); also: nearly all actives have a fitted effect of over 50% in size; also: potency is read from the fitted curve at half-maximal effect
Outline: (§3)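 Cell number in HepG2 cultures estimated from NanoLuc luminescence generated by metabolic reduction of a prosubstrate by living cells. The homogeneous, nonlytic format allowed repeated reads at 0, 8, 16, 24, 32 and 40 h of compound exposure.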

[6] = qHTS RealTime-Glo MT Cell Viability Assay in HEK293 cells - 24 hour (AID 1224886); also: nearly all actives have a fitted effect of over 50% in size; also: potency is read from the fitted curve at half-maximal effect
Outline: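 Homogeneous bioluminescent viability format in HEK293 cells (600 cells/well). Following 5 h at 37 C/5% CO2, 23 nL compound was pintooled; the signal was measured repeatedly during 40 h incubation.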

[7] = qHTS RealTime-Glo MT Cell Viability Assay in HEK293 cells - 8 hour (AID 1224887); also: nearly all actives have a fitted effect of over 50% in size; also: potency is read from the fitted curve at half-maximal effect
Outline: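 Measured as luminescence from the same continuously cultured HEK293 wells at successive time points (0, 8, 16, 24, 32, 40 h) after compound addition. Reagent present from seeding; dosing at 5 h; incubation 37 C.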

[8] = qHTS RealTime-Glo MT Cell Viability Assay in HepG2 cells - 0 hour (AID 1224889); also: nearly all actives have a fitted effect of over 50% in size; also: potency is read from the fitted curve at half-maximal effect
Outline: as §3

[9] = A CellTox Green Cytotoxicity Assay to monitor cytotoxicity in HepG2 cells - 8 hour (AID 1224890); also: nearly all actives have a fitted effect of over 45% in size
Outline: as §2

[10] = qHTS assay to identify small molecule antagonists of the estrogen receptor alpha (ER-alpha) signaling pathway using the BG1 cell line in the presence of 0.1 nM 17-beta-estradiol - cell viability counter screen (AID 1259241); also: nearly all actives have a fitted effect of over 40% in size
Outline: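 Measures cytotoxicity alongside the ER-alpha antagonist readout: VM7Luc4E2 cells, charcoal-stripped serum, 0.1 nM 17beta-estradiol final, 22 hr compound incubation at 37C, CellTiter-Fluor fluorescence.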

[11] = qHTS assay to identify small molecule antagonists of the androgen receptor (AR) signaling pathway using the MDA cell line in the presence of 0.5 nM R1881 - cell viability counter screen (AID 1259242); also: nearly all actives have a fitted effect of over 45% in size
Outline: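 Human breast carcinoma MDA-kb2 cells, cultured without CO2, receive compounds alongside 0.5 nM (final) R1881 agonist. After 16 hr at 37C, viability is taken as live-cell protease signal.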

[12] = target: Androgen receptor (Homo sapiens) (UniProt P10275); assay: qHTS assay to identify small molecule antagonists of the androgen receptor (AR) signaling pathway using the MDA cell line in the presence of 0.5 nM R1881 (AID 1259243); also: nearly all actives have a fitted effect of over 50% in size; also: potency is read from the fitted curve at half-maximal effect
Androgen receptor (Homo sapiens), sequence (P10275 whole entry, looked up): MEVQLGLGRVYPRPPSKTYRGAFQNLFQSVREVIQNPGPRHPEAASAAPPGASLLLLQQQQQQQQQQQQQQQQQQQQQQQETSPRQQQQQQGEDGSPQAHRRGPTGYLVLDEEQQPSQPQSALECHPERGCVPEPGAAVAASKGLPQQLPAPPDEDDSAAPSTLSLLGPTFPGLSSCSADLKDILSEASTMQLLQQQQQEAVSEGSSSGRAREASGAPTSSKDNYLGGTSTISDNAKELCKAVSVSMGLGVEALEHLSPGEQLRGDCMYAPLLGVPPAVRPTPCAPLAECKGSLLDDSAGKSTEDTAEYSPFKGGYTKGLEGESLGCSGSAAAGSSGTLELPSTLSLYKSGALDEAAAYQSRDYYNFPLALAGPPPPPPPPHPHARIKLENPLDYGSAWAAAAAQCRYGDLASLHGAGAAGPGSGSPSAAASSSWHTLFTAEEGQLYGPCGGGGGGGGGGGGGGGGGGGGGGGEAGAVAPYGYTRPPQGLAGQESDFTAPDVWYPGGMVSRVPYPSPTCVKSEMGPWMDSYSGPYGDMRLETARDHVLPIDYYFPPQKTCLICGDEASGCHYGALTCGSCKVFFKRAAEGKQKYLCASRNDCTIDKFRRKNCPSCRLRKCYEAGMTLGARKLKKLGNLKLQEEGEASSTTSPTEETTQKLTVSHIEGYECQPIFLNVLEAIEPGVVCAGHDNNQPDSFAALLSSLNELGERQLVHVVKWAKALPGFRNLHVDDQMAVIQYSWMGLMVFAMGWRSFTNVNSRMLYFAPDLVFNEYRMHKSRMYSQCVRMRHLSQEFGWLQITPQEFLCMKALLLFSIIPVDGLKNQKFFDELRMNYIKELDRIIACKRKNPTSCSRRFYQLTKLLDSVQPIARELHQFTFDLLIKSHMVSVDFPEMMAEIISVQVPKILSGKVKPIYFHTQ
Outline: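 Cells: MDA-kb2 (MMTV-luc). Stimulus: 0.5 nM R1881. Time: 16 hr, 37C, no CO2. Detection: ONE-Glo luminescence after 30 min at RT.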

[13] = target: Estrogen receptor (Homo sapiens) (UniProt P03372); assay: qHTS assay to identify small molecule antagonists of the estrogen receptor alpha (ER-alpha) signaling pathway using the BG1 cell line in the presence of 0.1 nM 17-beta-estradiol (AID 1259244); also: nearly all actives have a fitted effect of over 50% in size
Estrogen receptor (Homo sapiens), sequence (P03372 whole entry, looked up): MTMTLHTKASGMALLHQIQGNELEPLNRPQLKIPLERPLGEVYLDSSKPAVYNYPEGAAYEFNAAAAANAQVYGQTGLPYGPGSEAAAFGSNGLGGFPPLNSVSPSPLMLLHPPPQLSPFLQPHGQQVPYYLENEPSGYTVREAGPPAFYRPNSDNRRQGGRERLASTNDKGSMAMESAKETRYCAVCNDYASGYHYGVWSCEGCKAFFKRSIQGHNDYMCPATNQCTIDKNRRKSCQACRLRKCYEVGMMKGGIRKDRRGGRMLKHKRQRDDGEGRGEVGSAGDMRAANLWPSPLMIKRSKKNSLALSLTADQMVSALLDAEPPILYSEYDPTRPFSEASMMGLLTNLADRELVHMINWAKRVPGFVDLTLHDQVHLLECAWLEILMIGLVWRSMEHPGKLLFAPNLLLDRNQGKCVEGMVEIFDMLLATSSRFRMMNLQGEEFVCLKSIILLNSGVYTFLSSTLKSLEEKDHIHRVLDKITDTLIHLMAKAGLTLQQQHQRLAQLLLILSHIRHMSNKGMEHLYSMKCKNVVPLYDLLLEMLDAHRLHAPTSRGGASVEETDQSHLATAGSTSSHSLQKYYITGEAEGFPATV
Outline: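 Seeding of stripped-serum-adapted VM7Luc4E2 cells, 24 h attachment, compound transfer, then 0.1 nM final 17beta-estradiol; after 22 h incubation, ONE-Glo reagent and luminescence reading.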

[14] = qHTS assay to identify small molecule HDAC inhibitors (AID 1259364); also: potency is read from the fitted curve at half-maximal effect;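 also: wild-type HCT-116 cells with endogenous class I/II HDAC activity; nearly all actives have a fitted effect of over 45% in size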
Outline: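 After a 2 hr compound incubation (37C, 5% CO2), HCT-116 cells seeded at 1,500/well the day before received HDAC-Glo reagent; signal read as luminescence after 30 min at room temperature.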

[15] = qHTS assay to identify small molecule HDAC inhibitors - cell viability counter screen (AID 1259365)
Outline: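 Following a 2hr exposure of overnight-plated wild-type HCT-116 cells to DMSO-delivered compounds, CellTiter-Glo was added and luminescence recorded after 30min at room temperature.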

[16] = qHTS assay to identify small molecule agonists of the sonic hedgehog signaling (Shh) pathway - cell viability counter screen (AID 1259366); also: nearly all actives have a fitted effect of over 50% in size
Outline: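 After a 4hr attachment at 37C, NIH/3T3 cells bearing an integrated Gli1-driven luciferase reporter were dosed with compounds. Treatment lasted 24hr, with the final hour including CellTiter-Fluor for a fluorescence viability measurement.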

[17] = qHTS assay to identify small molecule antagonists of the sonic hedgehog signaling (Shh) pathway - cell viability counter screen (AID 1259367); also: nearly all actives have a fitted effect of over 55% in size; also: potency is read from the fitted curve at half-maximal effect
Outline: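 Tox21 library chemicals were tested on a Gli1-Luc NIH/3T3 clone (2,000 cells/well) stimulated by conditioned medium; viability was quantified as fluorescence from CellTiter-Fluor reagent added at 23 hr.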

[18] = qHTS assay to identify small molecule agonists of the sonic hedgehog signaling (Shh) pathway (AID 1259368; calls by dose curve; also: nearly all actives have a fitted effect of over 15% in size; also: potency is read from the fitted curve at half-maximal effect)
Outline: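 Stable NIH/3T3 Gli1-Luc reporter clone; 24 hr cpd exposure after a 4 hr settling period; luminescence endpoint.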

[19] = qHTS assay to identify small molecule phospholipidosis (PLD) inducers (AID 1259344; active = well fitted curve in the direction sought with a large enough effect; an effect the other way counts as inactive or inconclusive)
Outline: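 Image-based: LipidTOX Red pit count/intensity per well and per cell; HepG2, 24 h compound at 37 C, PFA fixation, Hoechst counterstain.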

[20] = A CellTox Green Cytotoxicity Assay to monitor cytotoxicity in HEK293 cells - 16 hour (AID 1224888); also: nearly all actives have a fitted effect of over 35% in size
Outline: as §1

Row | SMILES | Potency [1] | Potency [2] | Potency [3] | Potency [4] | Potency [5] | Potency [6] | Potency [7] | Potency [8] | Potency [9] | Potency [10] | Potency [11] | Potency [12] | Potency [13] | Potency [14] | Potency [15] | Potency [16] | Potency [17] | Potency [18] | outcome [19] | Potency [20]
1 | COc1ccc(CCC(=O)c2c(O)cc(O[C@@H]3O[C@H](CO)[C@@H](O)[C@H](O)[C@H]3O[C@@H]3O[C@@H](C)[C@H](O)[C@@H](O)[C@H]3O)cc2O)cc1O | inactive | inactive | inactive | inactive | inactive | inactive | inactive | inactive | inactive | inactive | inactive | inactive | inactive | inactive | inactive | inactive | inactive |  |  | 
2 | CCOC(=O)CC(=O)C(=O)OCC | inactive | inactive | inactive | inactive | inactive |  | inactive | inactive | inactive | inactive |  |  |  | inactive | inactive | inactive | inactive |  |  | 
3 | CCCCCCCC/C=C\CCCCCCCC(=O)OC(CO)CO | inactive | inactive | inactive | inactive | inactive | inactive |  | inactive | inactive | inactive | inactive |  |  | inactive | inactive | inactive | inactive | inactive |  | 
4 | COCCOC | inactive | inactive | inactive | inactive | inactive | 0.74 µM (active) |  |  | inactive | inactive | inactive |  |  |  | inactive | inactive | inactive | inactive |  | 
5 | CC(C)(C)C(=O)C(Oc1ccc(Cl)cc1)n1ccnc1 (stereo not drawn) | inactive | inactive | inactive | inactive | inactive | inactive | inactive | inactive | inactive | inactive | inactive |  | inactive |  | inactive | inactive | inactive | inactive | inactive | 
6 | C=CC(C)(O)CCCC(C)CCCC(C)CCCC(C)C (stereo not drawn) | inactive | inactive | inactive | inactive | inactive | inactive | inactive | inactive | inactive | inactive | inactive |  | inactive | inactive | inactive | inactive | inactive | inactive |  | 
7 | Cc1oncc1C(=O)Nc1ccc(C(F)(F)F)cc1 | inactive | inactive | inactive | inactive | inactive | inactive | inactive | inactive | inactive | inactive | inactive |  | inactive | 2.43 µM (active) and 1.88 µM (active) | inactive | inactive | 61.1 µM (active) and inactive | 15.4 µM (active) and 9.44 µM (active) | inactive | 
8 | CCOC(=O)[C@@H](C)Oc1ccc(Oc2nc3ccc(Cl)cc3o2)cc1 | inactive | inactive | inactive | inactive | 8.71 µM (active) | 21.9 µM (active) | 21.9 µM (active) | inactive |  | inactive | inactive | inactive |  |  | inactive | inactive | inactive | inactive |  | 
9 | O=S(=O)(c1ccccc1)c1ccc(Cl)cc1 | inactive | inactive | inactive | inactive | inactive | inactive | inactive | inactive | inactive | inactive | inactive |  |  | inactive | inactive | inactive | inactive | inactive |  | 
10 | Fc1ccccc1[C@@H](F)COC1CCC(Nc2ncnc3[nH]ncc23)CC1 (stereo partly drawn) | inactive | inactive | inactive | inactive | inactive | 21.9 µM (active) |  |  | inactive |  |  | 15.4 µM (active) |  | inactive | inactive | inactive |  | inactive |  | inactive
11 | C=CCOC(=O)/C=C\C(=O)OCC=C | inactive | inactive | inactive | inactive | inactive |  | inactive | inactive | inactive | inactive | inactive | inactive | inactive | inactive | inactive | inactive | inactive |  |  | inactive
12 | CCOC(=N)CC(=O)OCC | inactive | inactive | inactive | inactive | inactive | inactive |  | inactive | inactive | inactive | inactive |  | inactive | inactive | inactive | inactive | inactive | inactive |  | inactive
13 | C(=C\c1ccccc1)/CN1CCN(C(c2ccccc2)c2ccccc2)CC1 | inactive | inactive | inactive | inactive | inactive |  | inactive | inactive |  | inactive | inactive |  |  | inactive | inactive | inactive | inactive | inactive |  | inactive
14 | CC(=O)[C@H]1CC[C@H]2[C@@H]3C[C@H](C)C4=CC(=O)CC[C@]4(C)[C@H]3[C@@H](O)C[C@]12C | inactive | inactive | inactive | inactive | inactive |  | inactive | 0.379 µM (active) | inactive | inactive | inactive | inactive |  |  | inactive | inactive | inactive | inactive | inactive | inactive
15 | Fc1c(F)c(F)c(Br)c(F)c1F | inactive | inactive | inactive | inactive | inactive | inactive | inactive | inactive | inactive | inactive | inactive |  |  | inactive | inactive | inactive | inactive |  |  | 
16 | CCN(CC)CCNC(=O)c1ccc(NC(C)=O)cc1 | inactive | inactive | inactive | inactive | inactive | inactive | inactive | inactive | inactive | inactive | inactive | inactive | inactive | inactive | inactive | inactive | inactive | inactive | inactive | 
17 | N#C/C(=C1\SCC(c2ccccc2Cl)S1)n1ccnc1 (stereo not drawn) | inactive | inactive | inactive | inactive | inactive |  |  |  | inactive | inactive | inactive |  |  | inactive | inactive | inactive | inactive |  | inactive | inactive
18 | Cc1cc(C(=C2C=CC(=Nc3ccc(S(=O)(=O)O)cc3S(=O)(=O)O)C=C2)c2ccc(Nc3ccc(S(=O)(=O)O)cc3)cc2)ccc1N | inactive | inactive | inactive |  | inactive | inactive | inactive |  | inactive |  | inactive |  | inactive | inactive | inactive | inactive | inactive | inactive |  | inactive

— PubChem BioAssay (Tox21)
